Assay results as given in PubChem BioAssay (NCI).
About 79,000 compounds went through this panel and 15% of them were active in at least one assay; those are over-represented in the sample as a whole. Values without a mark were called inactive. The source made the active and inactive calls. Rule as the data show it: active = growth inhibition above about 70%; inactive = the rest.

Tests used:
[1] = NCI Yeast Anticancer Drug Screen. Data for the rad50 strain (AID 155);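 also: 0% = growth of vehicle-only cultures of the same strain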; conditions: S. cerevisiae rad50 strain growth inhibition, active compounds read high
Summary of the method: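 Yeast carrying a defined DNA repair defect were exposed to test compounds, and growth was compared with vehicle-treated controls to give percent inhibition.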

[2] = NCI Yeast Anticancer Drug Screen. Data for the mec2-1 strain (AID 157); conditions: S. cerevisiae mec2-1 strain, active compounds read high
Summary of the method: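 Cells of the genetically defined mec2-1 yeast strain are incubated with test compound. Inhibition of growth is calculated against vehicle-treated controls.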

[3] = NCI Yeast Anticancer Drug Screen. Data for the sgs1 mgt1 strain (AID 161);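 also: 0% = growth of cultures given vehicle only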; conditions: S. cerevisiae sgs1 mgt1 strain, active compounds read high
Summary of the method: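 Mutant yeast exposed to compound; growth scored against vehicle-only wells.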

[4] = NCI Yeast Anticancer Drug Screen. Data for the cln2 rad14 strain (AID 165);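 also: 0% = growth equal to vehicle treated cultures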; conditions: S. cerevisiae cln2 rad14 strain, active compounds read high
Summary of the method: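 The screen exposed genetically defined yeast (cln2 rad14) to test compounds and scored growth inhibition relative to vehicle-treated controls.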

[5] = NCI Yeast Anticancer Drug Screen. Data for the bub3 strain (AID 167); conditions: S. cerevisiae bub3 mutant strain, active compounds read high
Summary of the method: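 Compounds were applied to a genetically altered yeast strain carrying a cell-cycle control defect. Growth inhibition was scored against vehicle-treated controls.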

[6] = NCI Yeast Anticancer Drug Screen. Data for the mlh1 rad18 strain (AID 175); conditions: S. cerevisiae mlh1 rad18 strain growth inhibition, active compounds read high
Summary of the method: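 Compound-treated yeast growth, normalised to vehicle controls. Strain bears defined DNA repair mutations.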

[7] = at 5.0 µM (retest, dose inferred, filed as 0.5)
[8] = at 50.0 µM (retest, dose inferred, filed as 5.0)

| Structure (SMILES) | growth inhibition [1, 7] [%] | growth inhibition [1, 8] | growth inhibition ([1]; at 50.0 µM) | growth inhibition [2, 7] [%] | growth inhibition [2, 8] | growth inhibition ([2]; at 50.0 µM) | growth inhibition [3, 7] [%] | growth inhibition [3, 8] | growth inhibition ([3]; at 50.0 µM) | growth inhibition [4, 7] | growth inhibition [4, 8] | growth inhibition ([4]; at 50.0 µM) | growth inhibition [5, 7] [%] | growth inhibition [5, 8] | growth inhibition ([5]; at 50.0 µM) | growth inhibition [6, 7] | growth inhibition [6, 8] | growth inhibition ([6]; at 50.0 µM) |
| --- | --- | --- | --- | --- | --- | --- | --- | --- | --- | --- | --- | --- | --- | --- | --- | --- | --- | --- |
| O=C1/C(=C/c2ccccc2)CCC/C1=C\c1ccc(O)c(CN2CCCCC2)c1 | 25 | 42% | -4.05% | 16 | 27% | 1.95% | 26 | 47% | 88.8% (active) | 18% | 12% | 74.9% (active) | 21 | 32% | 82.2% (active) | 25% | 44% | 90.8% (active) |
| O=c1oc2c/c(=C\c3ccccc3)c(=O)c3cccc1c3-2 | -6 | 97% (active) | 84.4% (active) | -2 | 95% (active) | 88.7% (active) | 12 | 97% (active) | 81.2% (active) | -7% | 96% (active) | 87.2% (active) | -7 | 96% (active) | 86.7% (active) | 28% | 96% (active) | 78.7% (active) |
| O=C(OC12CCCCC1CCCC2)c1ccc([N+](=O)[O-])cc1 (stereo not given) | 28 | 98% (active) | 98% (active) | 29 | 99% (active) | 99.5% (active) | 32 | 99% (active) | 99.1% (active) | 11% | 99% (active) | 99.5% (active) | 33 | 99% (active) | 99.4% (active) | 44% | 98% (active) | 99.2% (active) |
| S=C(N/N=C(/c1ccccc1)c1ccccn1)N1CCCCC1 | 58 | 98% (active) | 80.2% (active) | 27 | 98% (active) | 86.3% (active) | 66 | 98% (active) | 88.2% (active) | 30% | 97% (active) | 89% (active) | 54 | 97% (active) | 90.2% (active) | 83% (active) | 98% (active) | 90.8% (active) |
| O=C1CC2(CCN(CC3COc4ccccc4O3)CC2)C(=O)N1N1CCCCCC1 (stereo not given) | 51 | 66% | 77% (active) | 33 | 41% | 70.4% (active) | 62 | 66% | 82.8% (active) | 78% (active) | 83% (active) | 84% (active) | 48 | 68% | 85.5% (active) | 37% | 75% (active) | 83.8% (active) |
| O=Cc1cc(-c2ccccc2)n(-c2ccccc2)c1-c1ccccc1 | 18 | 18% | 64.3% | 2 | -3% | 22.2% | -6 | 16% | 63% | -6% | 27% | 0% | 0 | 9% | 35.9% | -1% | 16% | 47.3% |
| CC(=O)CC1CCC(=O)/C=C/C(=O)OC(CC(C)=O)CCC(=O)/C=C/C(=O)O1 (stereo not given) | 20 | 38% | 16.3% | 14 | 47% | -13.5% | 11 | 42% | -6.3% | 5% | 27% | 23.1% | 9 | 82% (active) | -17.1% | 17% | 56% | -81.7% |
| O=C1C=CC(=O)c2ccc(=O)ccc21 | 38 | 99% (active) | 22.6% | 25 | 99% (active) | -1.45% | 38 | 99% (active) | 25.9% | 20% | 98% (active) | 28.4% | 27 | 99% (active) | -1.35% | 71% (active) | 98% (active) | 51.2% |
| CC(=O)N1C(c2[nH]c3ccccc3c2-c2ccccc2)CCN1c1ccccc1 (stereo not given) | -12 | 74% (active) | 64.1% | -2 | 51% | 54.7% | 14 | 87% (active) | 83.2% (active) | 7% | 73% (active) | 69.9% | -5 | 87% (active) | 63.2% | -9% | 83% (active) | 71% (active) |
| O=C(N/C(=C\c1ccc(Cl)cc1)c1nc2ccccc2[nH]1)c1ccccc1 | 0 | 96% (active) | 97.3% (active) | -1 | 98% (active) | 97.5% (active) | 10 | 98% (active) | 96.8% (active) | -1% | 97% (active) | 96.5% (active) | 13 | 97% (active) | 98.1% (active) | 2% | 97% (active) | 96.7% (active) |
